In PubChem BioAssay AID485346 (Sanford-Burnham Center for Chemical Genomics, 2010):
The whole screen tested about 330,000 compounds, of which about 10,000 (3%) were called active. Many of the other results were omitted from the sample, so actives are more common in it than they were. Values without a mark were called inactive.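 How the source made its calls: active means inhibition of at least 50% at 8 µM in the primary screen; inactive means the rest.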

Target: Protein Mdm4 (Homo sapiens) + E3 ubiquitin-protein ligase Mdm2 (Homo sapiens) (UniProt O15151+Q00987)
Test: disruptors of Mdm2/MdmX RING complex – cell-based, luminescence, split luciferase, SaOS-2, uHTS, primary screen (AID 485346)
Conditions: SaOS-2 split-luciferase Mdm2/MdmX complementation, at 8 µM, active compounds read high

Sequence of Protein Mdm4 (Homo sapiens) + E3 ubiquitin-protein ligase Mdm2 (Homo sapiens) (O15151 whole entry, looked up): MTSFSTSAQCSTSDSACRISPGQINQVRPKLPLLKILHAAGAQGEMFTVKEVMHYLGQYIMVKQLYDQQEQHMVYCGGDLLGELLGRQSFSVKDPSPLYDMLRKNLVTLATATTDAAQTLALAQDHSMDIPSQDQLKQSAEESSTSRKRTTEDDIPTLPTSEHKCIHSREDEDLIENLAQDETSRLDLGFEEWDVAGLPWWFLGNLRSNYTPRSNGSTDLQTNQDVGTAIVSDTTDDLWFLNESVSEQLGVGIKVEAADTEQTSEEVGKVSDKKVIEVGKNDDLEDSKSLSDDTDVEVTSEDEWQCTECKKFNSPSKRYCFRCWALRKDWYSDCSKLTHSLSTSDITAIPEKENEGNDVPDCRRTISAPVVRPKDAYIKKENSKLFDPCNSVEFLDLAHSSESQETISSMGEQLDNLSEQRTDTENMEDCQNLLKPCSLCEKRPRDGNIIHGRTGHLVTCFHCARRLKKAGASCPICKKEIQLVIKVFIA
Sequence of Protein Mdm4 (Homo sapiens) + E3 ubiquitin-protein ligase Mdm2 (Homo sapiens) (Q00987 whole entry, looked up): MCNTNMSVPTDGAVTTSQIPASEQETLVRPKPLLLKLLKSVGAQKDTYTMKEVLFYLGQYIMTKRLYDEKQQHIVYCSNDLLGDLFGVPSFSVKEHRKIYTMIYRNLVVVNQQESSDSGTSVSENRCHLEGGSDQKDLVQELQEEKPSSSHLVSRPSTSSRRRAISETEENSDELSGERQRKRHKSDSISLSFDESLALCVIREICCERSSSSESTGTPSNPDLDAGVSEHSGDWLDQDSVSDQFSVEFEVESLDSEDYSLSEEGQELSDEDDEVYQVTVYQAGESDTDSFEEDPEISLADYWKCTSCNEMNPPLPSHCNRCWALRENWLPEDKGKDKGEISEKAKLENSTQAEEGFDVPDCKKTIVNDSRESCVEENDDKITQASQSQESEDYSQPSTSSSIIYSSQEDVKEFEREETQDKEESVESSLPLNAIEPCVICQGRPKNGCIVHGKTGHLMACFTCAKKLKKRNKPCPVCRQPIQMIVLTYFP

Row | Compound | inhibition
1 | O=C(O)CCCN1C(=O)c2ccccc2Sc2ncccc21 | -8.61%
2 | O=C1N/C(=C/c2cccn2-c2ccccc2)C(=O)N1c1cccc(Cl)c1 | 53.8% (active)
3 | CC[n+]1cc(C)ccc1/C=C/c1ccc(N(C)C)cc1 | 81.1% (active)
4 | CCSc1nsc(NC(=O)Nc2ccccc2OC)n1 | -33.9%
5 | Cc1cc(C)c(S(=O)(=O)N2C=CC(C(F)(F)F)=NCC2)c(C)c1 | 17.6%
6 | O=C(Oc1ccc(Br)cc1)c1cccnc1 | -5.87%
7 | CCOC(=O)C1(CCOc2ccccc2)CCN(Cc2cc(OC)c(O)cc2Cl)CC1 | 28.9%
8 | Nc1nnn(CC(=O)N/N=C/c2ccccc2)n1 | 14.3%
9 | O=C(Nc1nc(-c2ccco2)c(-c2ccco2)s1)c1ccco1 | 27%
10 | CCc1ccc(-c2cc3c(=O)n(CC(=O)NCCCN4CCN(Cc5ccccc5)CC4)nc(C)n3n2)cc1 | 97.4% (active)
11 | C=CC[C@H](CC(=O)N(CCO)Cc1ccccc1)C(=O)N[C@@H](COC(=O)[C@@H](CC=C)Cc1ccc(F)cc1)Cc1ccccc1 | 67.8% (active)
12 | CCCC[C@@H]1CN=C(N)N1CCc1cccc(F)c1 | -13.6%
13 | O=C(CCc1nnc(Cc2ccc3c(c2)OCO3)o1)NCCc1ccccc1Cl | 6%
14 | O=C(Nc1nc2ccc([N+](=O)[O-])cc2s1)c1ccc(S(=O)(=O)N2CCCc3ccccc32)cc1 | 96.6% (active)
15 | Cc1[nH]c(C)c(S(=O)(=O)N2CCC(C)CC2)c1C(=O)N1CCCC1 | -8.55%
16 | O=C(CN1C(=O)c2ccccc2S1(=O)=O)N1CCc2ccccc21 | 68% (active)
17 | C=CCSc1ccc(S(=O)(=O)N2CCN(C)CC2)cn1 | 13.1%
18 | CCOc1ccc(NC(=O)CN(C)C(=O)Cc2sc(C)nc2-c2ccc(F)cc2)cc1OCC | 10.8%
19 | O=C(Cc1ccc(-c2ccccc2)cc1)NC(c1ccccc1)c1ccccc1 | 6.83%
20 | O=C(Nc1ccc2c(c1)OCO2)C1CC1(Cl)Cl (stereo not given) | 18%
21 | CC(C)OCCCNC(=O)CN1C(=O)/C(=C/c2ccccc2F)Oc2ccccc21 | 13.4%
22 | CC(C)(C)OC(=O)C1=C(CO)CS[C@@H]2[C@H](NC(=O)Cc3ccccc3)C(=O)N12 | 1.66%
23 | Cc1ccc(/C=C/C(=O)O)cc1S(=O)(=O)N1CCC(Cc2ccccc2)CC1 | -1.19%

Row | Compound | inhibition
24 | COc1cc2ccccc2cc1C(=O)N(CCN(C)C)c1nc2c(F)cccc2s1 | 19.4%
25 | Cc1nc2ccccc2nc1N/N=C/c1ccc(O)cc1O | 77.6% (active)
26 | CCc1ccccc1NC(=O)CN(c1ccc(OC)cc1OC)S(=O)(=O)c1ccccc1[N+](=O)[O-] | 18.2%
27 | O=C(Cc1ccc(-n2c(=O)[nH]c3ccccc3c2=O)cc1)N1CCN(c2cccc(Cl)c2)CC1 | -17%
28 | CCc1nc2sc3c(Cl)ncnc3c2c2c1CCCC2 | 64.4% (active)
29 | CC(C)n1cnc2c(NCc3ccccc3)cc(N[C@@H](CO)Cc3ccccc3)cc21 | 93.5% (active)
30 | Cc1cccc(OC(C)C(=O)N2CCc3ccccc3C2)c1 (stereo not given) | -5.47%
31 | COc1ccccc1-c1sc2ccccc2c1-c1ccc(C(C)=O)cc1 | 7.74%
32 | CCOc1ccc(-n2cnc3c(=O)[nH]c(N)nc32)cc1 | -4.14%
33 | O=C(Nc1ccc2c(c1)nc1n2CCCCC1)c1cc(S(=O)(=O)N2CCOCC2)ccc1Cl | 4.51%
34 | CNC[C@@H]1Oc2c(NS(C)(=O)=O)cccc2C(=O)N([C@@H](C)CO)C[C@H]1C | -13.4%
35 | O=C(COC(=O)CCCN1C(=O)c2cccc3cccc(c23)C1=O)NC1CCS(=O)(=O)C1 (stereo not given) | -2.87%
36 | COc1ccc(/C=C(/CC(=O)Nc2ccc(C)cc2)c2nc3ccccc3s2)cc1 | -25.3%
37 | CN(C)c1ccc(C=C2C(=O)OC3(CCCC3)OC2=O)cc1 | -3.25%
38 | COc1ccc(NC(=O)CN(C)CC(=O)Nc2cccc(C(F)(F)F)c2)cc1 | 14.9%
39 | CC[C@@H]1CCCCc2ccccc2[C@@H](C(=O)C[C@H](O)CC(C)=O)OC1=O | 33%
40 | CCC1CCCCN1CCCNC(=O)c1cc2c(Cl)nc3ccccc3c2s1 (stereo not given) | 58.7% (active)
41 | CC(=O)N1C(=O)/C(=C2\SC(=S)N(NC(=O)c3ccc(O)cc3)C2=O)c2ccccc21 | -4.31%
42 | COc1ccccc1C(=O)Nc1ccc(C)c(S(=O)(=O)N2CCCCC2)c1 | 15%
43 | COC(=O)C[n+]1cccc2ccccc21 | 6.08%
44 | COc1cc2c(cc1OC)CN(C(=O)c1cc(=O)c3ccccc3o1)CC2 | 49.8%
45 | Cc1ccc(-c2nn(-c3ccccc3)cc2/C=C2\SC(=S)N(CCCCCC(=O)O)C2=O)o1 | 34%
